# Only some compounds are listed: those with a hit (about 3.1% of all), similar ones and a draw of the others.
# HIF-2a block: HIF-2a reporter inhibitors, primary screen, luminescence, 786-0 RCC cells | 786-0 RCC cells HIF-2a reporter, luciferase luminescence, overnight | inhibition, % at 18.8 µM | hit rate 0.72% among 360,000;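 active means inhibition of the luminescence signal of 40% or more relative to plate controls, in a single-dose primary screen at 18.75 µM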
# TRPM1 prom inh: inhibitors of MITF-dependent TRPM1 promoter reporter, primary screen, cell-based, SK-MEL-5, single point, luciferase. SK-MEL-5 TRPM1 promoter luciferase, 24 h. inhibition, % at 12.5 µM. hit rate 0.83% among 330,000. AID 488899, 2010;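 active means mean inhibition across replicates of 60% or more, whatever share of single replicates reaches that level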
# KKLEB cytotox: cytotoxicity in KKLEB CF airway cells, primary screen, cytotoxicity control for CF NF-kB inhibitor project, cell-based, uHTS, fluorescence assay plates; KKLEB CF airway cells viability, ATPlite luminescence, overnight; active compounds read low; cells stimulated with P. aeruginosa culture filtrate; activity change (cytotoxicity), % at 5 µM; hit rate 0.36% among 360,000;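 active means corrected activity change at or below -50% at 5 µM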
# Peg3 promoter: Peg3 promoter-driven luciferase inhibitors, primary screen, cell-based, HeLa, luciferase luminescence; HeLa PEG-Prom luciferase reporter, overnight; hit rate 1.7% among 360,000; inhibition, % at 20 µM;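 active means inhibition of at least 50% at 20 µM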
# ABHD5 PLIN5 PPI: ABHD5-PLIN5 interaction inhibitors, primary screen, cell lysate, split luciferase complementation, luminescence | Split G. princeps luciferase complementation, 4 h | inhibition, % at 4 µM | Perilipin-5 (Homo sapiens) + 1-acylglycerol-3-phosphate O-acyltransferase ABHD5 (Homo … | hit rate 0.78% among 360,000;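 active means inhibition above the mean inhibition across every tested compound plus 3 SD, cut at about 22% in these data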;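 further: 0% = DMSO only wells and the 100% control is not disclosed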
# Target sequence (Q00G26 whole entry, looked up): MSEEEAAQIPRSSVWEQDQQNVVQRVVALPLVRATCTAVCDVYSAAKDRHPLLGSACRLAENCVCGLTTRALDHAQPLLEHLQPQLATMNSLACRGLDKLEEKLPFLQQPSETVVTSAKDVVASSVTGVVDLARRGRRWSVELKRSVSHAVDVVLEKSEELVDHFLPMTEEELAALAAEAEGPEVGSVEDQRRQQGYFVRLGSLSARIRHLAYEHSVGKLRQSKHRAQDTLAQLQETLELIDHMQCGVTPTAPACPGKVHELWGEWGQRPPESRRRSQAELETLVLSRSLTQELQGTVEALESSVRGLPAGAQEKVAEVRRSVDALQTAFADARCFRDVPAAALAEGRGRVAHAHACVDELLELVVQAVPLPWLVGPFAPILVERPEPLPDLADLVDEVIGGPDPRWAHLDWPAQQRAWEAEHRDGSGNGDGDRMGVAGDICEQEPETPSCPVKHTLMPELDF
# Target sequence (Q8WTS1 whole entry, looked up): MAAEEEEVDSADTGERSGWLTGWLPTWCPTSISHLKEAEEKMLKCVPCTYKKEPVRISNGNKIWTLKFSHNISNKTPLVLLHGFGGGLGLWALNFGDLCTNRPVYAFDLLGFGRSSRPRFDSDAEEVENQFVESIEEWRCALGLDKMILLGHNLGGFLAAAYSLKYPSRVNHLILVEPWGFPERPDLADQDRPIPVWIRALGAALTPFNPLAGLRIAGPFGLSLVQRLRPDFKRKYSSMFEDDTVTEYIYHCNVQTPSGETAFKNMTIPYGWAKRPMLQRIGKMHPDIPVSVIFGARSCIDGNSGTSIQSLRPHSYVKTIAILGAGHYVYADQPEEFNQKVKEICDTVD
# CF NFkB inh: inhibitors of PAF-induced NF-kB signaling, primary screen, cell-based, GFP fluorescence, uHTS; KKLEB NF-kB-GFP reporter, GFP fluorescence overnight; inhibition, % at 5 µM; hit rate 0.86% among 360,000;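 active means at least 50% inhibition at 5 µM, scaled per plate between neutral and stimulator controls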;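 further: PAF is a Pseudomonas aeruginosa culture filtrate used as stimulus; plate controls were PAF-stimulated DMSO wells for no effect and unstimulated DMSO wells for full effect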
# ABHD5-PLIN5 conf: ABHD5-PLIN5 interaction inhibitors, confirmation, biochemical, luminescence; inhibition, % at 4 µM; hit rate 67% among 2,200; AID 651612, 2012; shares compounds with ABHD5 PLIN5 PPI; in the data active means inhibition above about 23%;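 further: 0% = DMSO vehicle wells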
# HNF4 counter: HNF4 dimerization inhibitors, counter-screen for ABHD5-PLIN5 interaction inhibitor project, biochemical, split-luciferase complementation, luminescence; shares compounds with ABHD5 PLIN5 PPI; inhibition, % at 4 µM; hit rate 77% among 2,200;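 active means mean inhibition across replicate wells exceeding the computed hit threshold, cut at about 13% in these data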;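 further: light from luciferase halves that rejoin when HNF4 fusion proteins dimerize; 0% = DMSO only wells and the 100% control is not given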
# Active calls of the source: *; . = no result shown.
SMILES,HIF-2a block,TRPM1 prom inh,KKLEB cytotox,Peg3 promoter,ABHD5 PLIN5 PPI,CF NFkB inh,ABHD5-PLIN5 conf,HNF4 counter
Cc1ccc(NC(=O)CC(C)c2ccccc2)cc1S(=O)(=O)N1CCOCC1 (stereo not given),15,12,2,13,-3,8,.,.
COc1cccc(/C=C/C(=O)c2cccc([N+](=O)[O-])c2)c1OC,7,-6,-15,45,85*,22,101*,97*
CC(c1nc2ccccc2[nH]1)n1c(=O)c(-c2ccco2)nc2ccccc21 (stereo not given),1,.,.,.,52*,.,41*,12
Cc1[nH]nc2c1C(c1ccc(-c3ccc(Cl)cc3)o1)C(C#N)=C(N)O2 (stereo not given),-51,2,-12,32,28*,-39,17,44*
Cc1occc1-c1nnc(SCC(=O)N2CCCCC2)o1,-28,2,-3,-28,6,12,.,.
O=c1c2ccccc2sn1-c1nccs1,-8,6,-9,18,81*,-8,86*,118*
COc1ccc(C=C2CS(=O)(=O)CC(=Cc3ccc(OC)cc3)C2=O)cc1,86*,.,-18,97*,94*,92*,103*,105*
COc1cccc(/C=C/C(=O)c2ccc(NC3=NCCCS3)cc2)c1,-25,4,-25,28,45*,42,74*,63*
O=C(CC1Sc2ncnn2C1=O)Nc1ccccc1 (stereo not given),2,5,-1,16,27*,18,11,47*
COc1ccc(C(=O)/C=C/C(=O)N(Cc2ccccc2OC)C(C(=O)NC2CCCCC2)c2ccncc2)c(O)c1 (stereo not given),20,-3,2,-119,1,-3,.,.
O=C(Cn1sc2ccccc2c1=O)Nc1ccc(F)cc1,10,.,-23,10,58*,28,69*,115*
CCOC(=O)c1ccc(N2N=C(C)/C(=C/C=C/c3ccco3)C2=O)cc1,-4,6,12,-21,-3,-38,.,.
COC1OC(COC(=O)c2ccccc2)C(OC(=O)c2ccccc2)C1OC(=O)c1ccccc1 (stereo not given),27,12,-11,19,0,-8,.,.
COc1ccc(S(=O)(=O)NNC(=O)Nc2ccc(C)cc2C)c(OC)c1,15,-5,1,-3,-2,11,.,.
OC(c1cccc(Cl)c1)c1nc(-c2ccoc2)cs1 (stereo not given),-9,.,4,7,27*,-46,47*,43*
Cc1ccc(NC(=O)CCc2nnc3ccc(NCc4ccco4)nn23)nc1,4,9,-7,-13,39*,35,14,24*
CCC(C(=O)NCc1ccccc1)n1c(C2CCN(C(C)=O)CC2)nc2ccccc21 (stereo not given),-14,.,.,.,-2,.,.,.
COc1ccccc1N(C)S(=O)(=O)c1ccc(C(=O)N(C)Cc2ccc(Cl)s2)cc1,19,14,-17,34,6,20,.,.
CCN(CC)C(=O)N1CCN(C)CC1,-33,9,2,-13,38*,-11,80*,37*
O=C(C=Cc1ccco1)c1ccc2ccccc2c1,-282,-56,-10,-256,37*,-35,64*,54*
